# Results reported in ChEMBL document CHEMBL1961873, “Compounds: GSK PKIS; Assays: Nanosyn kinase panel” (2012).
# Tests used:
# [1] = biological target: T1, Tyrosine-protein kinase receptor TYRO3 (Homo sapiens) (UniProt Q06418); details: at 1 µM
# T1 sequence (whole entry): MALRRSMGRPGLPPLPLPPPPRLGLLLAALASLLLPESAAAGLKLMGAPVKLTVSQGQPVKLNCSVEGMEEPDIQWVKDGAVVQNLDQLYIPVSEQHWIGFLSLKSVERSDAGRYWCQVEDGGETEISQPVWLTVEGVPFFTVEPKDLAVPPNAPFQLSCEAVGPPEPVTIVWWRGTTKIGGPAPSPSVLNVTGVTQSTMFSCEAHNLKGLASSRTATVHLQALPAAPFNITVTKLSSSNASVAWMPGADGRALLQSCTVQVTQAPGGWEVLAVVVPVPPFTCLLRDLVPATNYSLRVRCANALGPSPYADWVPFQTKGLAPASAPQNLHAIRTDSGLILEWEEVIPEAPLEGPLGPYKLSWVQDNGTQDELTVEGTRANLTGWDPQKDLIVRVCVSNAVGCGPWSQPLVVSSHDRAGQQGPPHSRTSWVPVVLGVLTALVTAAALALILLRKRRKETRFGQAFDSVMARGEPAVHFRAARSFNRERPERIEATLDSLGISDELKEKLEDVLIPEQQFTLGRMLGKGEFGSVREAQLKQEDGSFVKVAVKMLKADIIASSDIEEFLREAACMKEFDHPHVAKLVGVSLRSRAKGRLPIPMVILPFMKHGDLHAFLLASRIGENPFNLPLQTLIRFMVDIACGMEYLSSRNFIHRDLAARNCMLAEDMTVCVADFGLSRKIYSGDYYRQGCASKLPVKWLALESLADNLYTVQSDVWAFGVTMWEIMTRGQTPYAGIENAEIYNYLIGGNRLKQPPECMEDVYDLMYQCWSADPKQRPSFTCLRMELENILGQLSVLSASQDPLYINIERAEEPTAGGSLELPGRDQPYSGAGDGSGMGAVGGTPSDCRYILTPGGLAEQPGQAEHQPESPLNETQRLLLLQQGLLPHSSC
# [2] = biological target: Tyrosine-protein kinase Yes (Homo sapiens) (UniProt P07947); details: at 0.1 µM
# [3] = biological target: Tyrosine-protein kinase Yes (Homo sapiens) (UniProt P07947); details: at 1 µM
# [4] = biological target: T2, Tyrosine-protein kinase ZAP-70 (Homo sapiens) (UniProt P43403); details: at 0.1 µM
# T2 sequence (whole entry): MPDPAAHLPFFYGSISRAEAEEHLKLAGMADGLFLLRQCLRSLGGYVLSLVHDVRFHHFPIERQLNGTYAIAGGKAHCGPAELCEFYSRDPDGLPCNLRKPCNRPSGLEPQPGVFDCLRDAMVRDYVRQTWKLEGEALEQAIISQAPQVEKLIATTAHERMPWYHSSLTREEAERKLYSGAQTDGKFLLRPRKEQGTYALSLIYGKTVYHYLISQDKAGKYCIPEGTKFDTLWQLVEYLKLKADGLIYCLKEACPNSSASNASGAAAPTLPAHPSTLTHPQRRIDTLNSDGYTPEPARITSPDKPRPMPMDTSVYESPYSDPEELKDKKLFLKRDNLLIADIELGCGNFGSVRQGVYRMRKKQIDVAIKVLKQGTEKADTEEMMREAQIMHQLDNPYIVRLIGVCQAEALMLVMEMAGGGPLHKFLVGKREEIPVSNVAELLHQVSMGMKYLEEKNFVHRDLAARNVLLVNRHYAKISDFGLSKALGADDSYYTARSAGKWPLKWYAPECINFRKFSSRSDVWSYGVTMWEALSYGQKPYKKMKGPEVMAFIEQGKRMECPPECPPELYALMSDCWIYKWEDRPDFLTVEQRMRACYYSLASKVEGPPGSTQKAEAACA
# [5] = biological target: T2, Tyrosine-protein kinase ZAP-70 (Homo sapiens); details: at 1 µM
# [6] = biological target: Serine/threonine-protein kinase B-raf (Homo sapiens) (UniProt P15056); details: at 0.1 µM
# [7] = biological target: Serine/threonine-protein kinase B-raf (Homo sapiens) (UniProt P15056); details: at 1 µM
# [8] = test system: Serine/threonine-protein kinase B-raf (Homo sapiens), P15056 [V600E]; details: at 0.1 µM
# [9] = test system: Serine/threonine-protein kinase B-raf (Homo sapiens), P15056 [V600E]; details: at 1 µM
# [10] = biological target: RAF proto-oncogene serine/threonine-protein kinase (Homo sapiens) (UniProt P04049); details: at 0.1 µM
# [11] = biological target: RAF proto-oncogene serine/threonine-protein kinase (Homo sapiens) (UniProt P04049); details: at 1 µM
# [12] = biological target: T3, Interleukin-1 receptor-associated kinase 4 (Homo sapiens) (UniProt Q9NWZ3); details: at 0.1 µM
# T3 sequence (whole entry): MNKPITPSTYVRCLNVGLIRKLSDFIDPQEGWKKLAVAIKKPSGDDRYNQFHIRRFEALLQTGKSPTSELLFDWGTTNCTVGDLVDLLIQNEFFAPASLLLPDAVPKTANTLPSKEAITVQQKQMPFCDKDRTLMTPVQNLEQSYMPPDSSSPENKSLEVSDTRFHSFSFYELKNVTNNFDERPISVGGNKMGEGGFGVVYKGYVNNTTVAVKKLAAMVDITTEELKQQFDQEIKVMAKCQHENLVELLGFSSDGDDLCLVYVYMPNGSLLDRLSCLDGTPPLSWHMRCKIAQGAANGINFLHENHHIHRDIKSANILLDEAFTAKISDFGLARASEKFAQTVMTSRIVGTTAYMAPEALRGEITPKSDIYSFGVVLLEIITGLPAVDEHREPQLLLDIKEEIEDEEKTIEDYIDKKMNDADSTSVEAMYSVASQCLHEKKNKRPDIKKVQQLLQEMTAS
# [13] = biological target: T3, Interleukin-1 receptor-associated kinase 4 (Homo sapiens); details: at 1 µM
# [14] = biological target: Leucine-rich repeat serine/threonine-protein kinase 2 (Homo sapiens) (UniProt Q5S007); details: at 0.1 µM
# [15] = biological target: Leucine-rich repeat serine/threonine-protein kinase 2 (Homo sapiens) (UniProt Q5S007); details: at 1 µM
# [16] = test system: Leucine-rich repeat serine/threonine-protein kinase 2 (Homo sapiens), Q5S007 [G2019S]; details: at 0.1 µM
# [17] = test system: Leucine-rich repeat serine/threonine-protein kinase 2 (Homo sapiens), Q5S007 [G2019S]; details: at 1 µM
# Chain of Tyrosine-protein kinase Yes (Homo sapiens) (P07947 2-543 limits assumed): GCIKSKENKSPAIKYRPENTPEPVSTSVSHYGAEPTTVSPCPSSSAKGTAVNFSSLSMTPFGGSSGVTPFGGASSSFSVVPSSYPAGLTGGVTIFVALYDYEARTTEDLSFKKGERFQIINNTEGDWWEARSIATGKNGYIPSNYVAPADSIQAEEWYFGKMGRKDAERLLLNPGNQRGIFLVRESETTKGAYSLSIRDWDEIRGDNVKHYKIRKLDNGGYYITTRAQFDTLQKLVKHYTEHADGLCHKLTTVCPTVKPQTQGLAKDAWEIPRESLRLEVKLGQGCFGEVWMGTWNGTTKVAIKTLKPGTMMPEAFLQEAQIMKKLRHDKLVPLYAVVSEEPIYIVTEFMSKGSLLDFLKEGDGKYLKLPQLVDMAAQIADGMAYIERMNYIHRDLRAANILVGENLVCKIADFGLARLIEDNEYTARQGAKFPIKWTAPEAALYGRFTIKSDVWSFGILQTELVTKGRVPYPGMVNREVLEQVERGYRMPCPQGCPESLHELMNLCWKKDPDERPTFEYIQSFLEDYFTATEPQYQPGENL
# Chain of Serine/threonine-protein kinase B-raf (Homo sapiens), P15056 [V600E] (P15056 whole entry V600E): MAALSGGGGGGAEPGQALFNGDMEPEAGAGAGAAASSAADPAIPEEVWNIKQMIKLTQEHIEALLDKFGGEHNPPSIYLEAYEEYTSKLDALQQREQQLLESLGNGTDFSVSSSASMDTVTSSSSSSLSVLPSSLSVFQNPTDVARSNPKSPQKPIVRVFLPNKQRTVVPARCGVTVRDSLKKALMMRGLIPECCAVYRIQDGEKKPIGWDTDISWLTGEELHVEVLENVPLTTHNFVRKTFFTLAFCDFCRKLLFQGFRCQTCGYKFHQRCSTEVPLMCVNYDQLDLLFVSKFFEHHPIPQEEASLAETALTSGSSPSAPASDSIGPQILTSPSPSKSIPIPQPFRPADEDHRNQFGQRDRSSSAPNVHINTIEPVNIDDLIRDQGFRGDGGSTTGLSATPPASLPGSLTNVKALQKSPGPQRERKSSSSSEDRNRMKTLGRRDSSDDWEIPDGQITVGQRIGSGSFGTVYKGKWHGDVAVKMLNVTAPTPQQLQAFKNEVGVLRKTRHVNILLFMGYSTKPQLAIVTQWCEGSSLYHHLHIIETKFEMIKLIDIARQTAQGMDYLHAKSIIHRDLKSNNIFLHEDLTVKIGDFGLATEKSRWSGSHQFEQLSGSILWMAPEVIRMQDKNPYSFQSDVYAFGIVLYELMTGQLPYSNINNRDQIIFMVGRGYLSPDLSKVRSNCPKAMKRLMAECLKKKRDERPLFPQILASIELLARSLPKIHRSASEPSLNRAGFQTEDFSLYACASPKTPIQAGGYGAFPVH
# Chain of Leucine-rich repeat serine/threonine-protein kinase 2 (Homo sapiens) (Q5S007 whole entry): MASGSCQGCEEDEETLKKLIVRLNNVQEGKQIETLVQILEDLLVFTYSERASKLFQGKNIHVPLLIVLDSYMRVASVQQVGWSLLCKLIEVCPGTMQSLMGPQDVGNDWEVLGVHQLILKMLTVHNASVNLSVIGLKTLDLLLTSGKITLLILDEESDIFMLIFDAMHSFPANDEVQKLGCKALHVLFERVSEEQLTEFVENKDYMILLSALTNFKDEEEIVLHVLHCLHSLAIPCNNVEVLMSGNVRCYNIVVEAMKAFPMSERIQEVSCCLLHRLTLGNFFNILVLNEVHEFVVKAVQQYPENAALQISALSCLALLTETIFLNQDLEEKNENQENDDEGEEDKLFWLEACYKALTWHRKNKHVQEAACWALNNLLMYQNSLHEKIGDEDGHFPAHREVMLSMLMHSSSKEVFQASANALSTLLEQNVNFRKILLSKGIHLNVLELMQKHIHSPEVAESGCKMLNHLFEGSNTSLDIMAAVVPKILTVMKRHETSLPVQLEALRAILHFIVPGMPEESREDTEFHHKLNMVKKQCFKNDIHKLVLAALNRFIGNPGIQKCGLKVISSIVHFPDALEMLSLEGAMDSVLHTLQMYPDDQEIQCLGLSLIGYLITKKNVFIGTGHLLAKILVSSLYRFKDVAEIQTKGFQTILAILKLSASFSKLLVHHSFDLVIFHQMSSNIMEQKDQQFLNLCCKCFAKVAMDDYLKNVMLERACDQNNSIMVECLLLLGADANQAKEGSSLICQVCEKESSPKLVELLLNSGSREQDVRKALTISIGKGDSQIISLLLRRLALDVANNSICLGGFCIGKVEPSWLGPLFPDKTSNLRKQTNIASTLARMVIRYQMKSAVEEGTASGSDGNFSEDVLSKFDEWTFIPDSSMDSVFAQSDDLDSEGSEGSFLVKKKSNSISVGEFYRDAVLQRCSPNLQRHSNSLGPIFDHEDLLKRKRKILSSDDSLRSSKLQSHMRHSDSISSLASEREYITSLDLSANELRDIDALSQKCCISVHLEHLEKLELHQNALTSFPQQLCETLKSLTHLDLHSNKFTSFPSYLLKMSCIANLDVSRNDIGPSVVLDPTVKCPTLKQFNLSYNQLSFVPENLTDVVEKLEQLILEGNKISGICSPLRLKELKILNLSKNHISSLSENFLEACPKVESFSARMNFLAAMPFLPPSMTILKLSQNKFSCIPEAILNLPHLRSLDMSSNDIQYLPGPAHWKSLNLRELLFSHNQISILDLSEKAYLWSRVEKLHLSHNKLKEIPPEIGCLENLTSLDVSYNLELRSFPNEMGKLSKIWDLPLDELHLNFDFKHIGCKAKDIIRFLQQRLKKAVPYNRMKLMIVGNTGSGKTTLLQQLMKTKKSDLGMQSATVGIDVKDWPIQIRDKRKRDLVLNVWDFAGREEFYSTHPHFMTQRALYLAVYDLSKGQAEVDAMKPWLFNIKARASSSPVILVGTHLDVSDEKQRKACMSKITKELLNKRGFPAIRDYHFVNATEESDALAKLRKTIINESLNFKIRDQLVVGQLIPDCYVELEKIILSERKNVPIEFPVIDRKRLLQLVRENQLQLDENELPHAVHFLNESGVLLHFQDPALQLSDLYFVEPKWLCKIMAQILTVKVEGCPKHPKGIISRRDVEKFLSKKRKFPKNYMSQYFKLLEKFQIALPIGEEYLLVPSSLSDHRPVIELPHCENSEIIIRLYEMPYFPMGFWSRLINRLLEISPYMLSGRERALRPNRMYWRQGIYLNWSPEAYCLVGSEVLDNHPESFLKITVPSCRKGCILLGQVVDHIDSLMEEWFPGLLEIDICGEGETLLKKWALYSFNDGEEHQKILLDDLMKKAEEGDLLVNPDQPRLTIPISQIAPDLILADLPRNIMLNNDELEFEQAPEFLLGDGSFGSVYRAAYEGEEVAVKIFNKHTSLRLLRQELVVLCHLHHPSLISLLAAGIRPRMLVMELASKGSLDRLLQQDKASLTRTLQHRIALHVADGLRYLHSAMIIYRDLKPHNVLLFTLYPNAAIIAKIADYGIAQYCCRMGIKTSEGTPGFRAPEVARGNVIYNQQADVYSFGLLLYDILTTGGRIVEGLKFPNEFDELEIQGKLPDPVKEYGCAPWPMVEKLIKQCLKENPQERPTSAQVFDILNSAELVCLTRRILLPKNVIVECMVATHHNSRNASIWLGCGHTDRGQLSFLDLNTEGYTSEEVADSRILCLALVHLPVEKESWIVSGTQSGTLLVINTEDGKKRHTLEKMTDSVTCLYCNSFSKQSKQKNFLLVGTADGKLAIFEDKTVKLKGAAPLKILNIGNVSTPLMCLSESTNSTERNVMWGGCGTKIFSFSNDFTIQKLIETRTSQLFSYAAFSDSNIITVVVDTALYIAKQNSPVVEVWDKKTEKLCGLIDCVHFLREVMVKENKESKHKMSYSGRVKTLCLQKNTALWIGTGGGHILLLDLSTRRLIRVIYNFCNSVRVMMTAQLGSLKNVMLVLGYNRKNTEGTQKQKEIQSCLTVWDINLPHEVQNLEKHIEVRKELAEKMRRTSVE
# Chain of RAF proto-oncogene serine/threonine-protein kinase (Homo sapiens) (P04049 whole entry): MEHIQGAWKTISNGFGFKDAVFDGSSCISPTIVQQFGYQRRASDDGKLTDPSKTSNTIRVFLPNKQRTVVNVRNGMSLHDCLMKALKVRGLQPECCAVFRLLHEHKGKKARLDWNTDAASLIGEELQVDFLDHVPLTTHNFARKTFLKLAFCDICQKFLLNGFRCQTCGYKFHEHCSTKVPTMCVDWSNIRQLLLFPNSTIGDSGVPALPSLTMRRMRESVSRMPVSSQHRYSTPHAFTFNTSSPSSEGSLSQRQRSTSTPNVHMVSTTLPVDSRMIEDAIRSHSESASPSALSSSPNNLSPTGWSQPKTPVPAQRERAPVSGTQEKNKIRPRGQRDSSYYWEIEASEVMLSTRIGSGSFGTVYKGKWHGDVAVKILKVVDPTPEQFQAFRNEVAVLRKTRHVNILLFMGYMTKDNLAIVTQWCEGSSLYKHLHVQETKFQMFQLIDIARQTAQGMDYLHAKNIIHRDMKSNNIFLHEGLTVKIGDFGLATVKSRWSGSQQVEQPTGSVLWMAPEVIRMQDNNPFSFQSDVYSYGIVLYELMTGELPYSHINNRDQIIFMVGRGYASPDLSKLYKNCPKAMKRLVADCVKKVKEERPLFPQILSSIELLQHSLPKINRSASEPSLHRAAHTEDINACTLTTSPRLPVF
# Chain of Leucine-rich repeat serine/threonine-protein kinase 2 (Homo sapiens), Q5S007 [G2019S] (Q5S007 whole entry G2019S): as the sequence (Q5S007 whole entry) above, with G2019S counted along it
# Chain of Serine/threonine-protein kinase B-raf (Homo sapiens) (P15056 whole entry): as the sequence (P15056 whole entry V600E) above, with E600V counted along it
SMILES,inhibition [1] [%],inhibition [2] [%],inhibition [3] [%],inhibition [4] [%],inhibition [5] [%],inhibition [6] [%],inhibition [7] [%],inhibition [8] [%],inhibition [9] [%],inhibition [10] [%],inhibition [11] [%],inhibition [12] [%],inhibition [13] [%],inhibition [14] [%],inhibition [15] [%],inhibition [16] [%],inhibition [17] [%]
Cc1ccc2c(-c3ccnc(Nc4cccc(C(F)(F)F)c4)n3)c(-c3ccccc3)nn2n1,17.5,53.8,91.8,0.09,2.06,6.35,14.1,4.17,8.85,4.15,3.34,2.03,2.78,1.87,7.47,2.59,4.94
COc1cc2ncn(-c3cc(OCc4ccccc4S(C)(=O)=O)c(C#N)s3)c2cc1OC,20.1,8.67,39.2,,4,5.38,8.14,4.97,6.91,5.23,2.83,-0.58,10.8,25.5,83.7,60.4,61.8
Nc1nccc(C#Cc2cncnc2Nc2ccc(OCc3cccc(F)c3)c(Cl)c2)n1,3.66,-0.62,5.85,1.97,3.29,3.49,6.72,3.75,5.29,-0.89,-0.28,0.44,2.48,7.72,11.1,8.54,14
CN(C)c1cc2c(Nc3ccc4c(cnn4Cc4ccccc4)c3)ncnc2cn1,7.51,13.5,49.8,2.63,5.85,3.72,3.71,4.74,4.34,1.64,7.17,3.11,1.57,3.31,9.07,3.44,8.03
O=C1Nc2ccccc2/C1=C/Nc1ccc2[nH]c(=O)[nH]c2c1,21.6,6.92,27.2,3.11,7.45,9.63,10.4,8.7,8.75,0.68,-0.47,2.93,2.88,3.06,14.1,6.22,35
COC(=O)c1ccc2c(c1)C(=Cc1cc(Br)c(O)c(Br)c1)C(=O)N2,12.4,0.08,12.2,3.31,5.41,9.11,19.7,7.27,18.2,3.01,42,1.11,2.79,29.1,88.5,58.3,91.7
COC(=O)Nc1nc2cc(Oc3ccc(NC(=O)Nc4cccc(Br)c4)cc3)ccc2[nH]1,15.3,4.4,6.98,5.03,3.22,13,20.6,11.3,20.8,-5.74,44.2,1.75,1.23,8.94,13.4,4.67,10.5
